USP30 block: blocks human USP30 ubiquitin-rhodamine cleavage. inhibition, % at 25 µM. AID 1645860. Q70CQ3. purified USP30, Ub-rhodamine cleavage fluorescence. hit rate 5.3% among 47,000
USP28 inh: human USP28 deubiquitinase inhibition. AID 1645857. inhibition, % at 25 µM. purified USP28, Ub-rhodamine cleavage fluorescence, 30 min. hit rate 3% among 47,000
OTUD3 block: human OTUD3 deubiquitinase inhibition | Q5T2D3 | purified OTUD3, Ub-rhodamine fluorescence, 2 h | inhibition, % at 25 µM | hit rate 0.7% among 47,000 | AID 1645858
USP17 block: blocks human USP17 ubiquitin-rhodamine cleavage | purified USP17, Ub-rhodamine cleavage fluorescence, 3 h | hit rate 6.5% among 47,000 | A8MUK1 | AID 1645855 | inhibition, % at 50 µM
Target sequence (A8MUK1 whole entry, looked up): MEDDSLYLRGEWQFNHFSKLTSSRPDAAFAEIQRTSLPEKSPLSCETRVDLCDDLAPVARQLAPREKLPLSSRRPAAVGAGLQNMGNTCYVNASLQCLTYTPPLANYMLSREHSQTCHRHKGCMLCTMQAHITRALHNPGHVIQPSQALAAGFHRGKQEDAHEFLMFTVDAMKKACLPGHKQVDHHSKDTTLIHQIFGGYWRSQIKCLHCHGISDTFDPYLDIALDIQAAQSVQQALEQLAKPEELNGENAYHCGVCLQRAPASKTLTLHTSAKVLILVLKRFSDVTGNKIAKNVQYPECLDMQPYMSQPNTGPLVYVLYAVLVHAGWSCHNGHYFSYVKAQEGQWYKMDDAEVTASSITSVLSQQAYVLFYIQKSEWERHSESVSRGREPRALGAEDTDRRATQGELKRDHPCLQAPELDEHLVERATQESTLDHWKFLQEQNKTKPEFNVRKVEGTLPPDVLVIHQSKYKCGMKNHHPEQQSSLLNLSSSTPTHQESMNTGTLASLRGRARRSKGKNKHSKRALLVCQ
USP8 block: human USP8 deubiquitinase inhibition. inhibition, % at 20 µM. AID 1645853. purified USP8, Ub-rhodamine cleavage fluorescence, 30 min. P40818. hit rate 4.2% among 47,000
Hits are given with their value; - = inactive; . = no result given. Sampled rows, rich in hits. Any-hit rate of the full collection: about 13%. No stated cut-off is given here; in the data, active means inhibition above about 30%; inactive means the rest.

SMILES	USP30 block	USP28 inh	OTUD3 block	USP17 block	USP8 block
COc1ccc(OCCn2c(C3CC(=O)N(c4cccc(C)c4)C3)nc3ccccc32)cc1 (configuration not stated)	34.0	-	-	76.1	-
Cc1cc(C)cc(-n2ccn3c(CCC(=O)Nc4ccc(F)cc4)nnc3c2=O)c1	49	-	-	-	-
CC(C)c1ccc(CNC(=O)c2nc3ccccc3[nH]2)cc1	-	-	-	49.5	-
CC(C(=O)NCCc1ccccc1)n1nc(-c2ccccc2)c2cc(Cl)ccc21 (configuration not stated)	55	-	34	48	31
CC(C)=CCc1ccc2[nH]cc(C3=C(O)C(=O)C(c4c[nH]c5ccccc45)=C(O)C3=O)c2c1	-	-	-	43	-
Cc1cccc(C(=O)OCC(=O)Nc2ccc3[nH]c(=O)[nH]c3c2)c1	77.2	48.0	32.0	57.2	52.1
CC(=O)Nc1cc(C(=O)NC2CCCC2)c2ccc(C)nc2c1	-	-	-	-	33.6
O=C(Cn1c(=O)n(CCC(=O)N2CCc3ccccc3C2)c(=O)c2ccccc21)NCCC1=CCCCC1	-	-	-	-	-
O=C(Nc1ccc(Cl)cc1)C(=O)c1cn(CC(=O)N2CCCCC2)c2ccccc12	-	-	-	-	-
CC(Sc1nc2nn(-c3ccccc3)c(=O)c-2c2n1CCCCC2)C(=O)Nc1ccc(C#N)cc1 (configuration not stated)	33	-	-	-	-
CC(=O)N1CCC(c2c(C(=O)N(C)Cc3c(C)nn(C)c3C)sc3ccccc23)C1 (configuration not stated)	-	-	-	-	-
CC(=O)c1ccc(N2CCN(C(=O)c3cc(Cl)c4c(c3)OCCO4)CC2)cc1	34	-	-	64	-
C=C/C(C)=C/[C@@]1(C)SC(=O)C(C)=C1O	-	-	-	-	41
O=c1c(-c2ccc(O)cc2)coc2cc(O)cc(O)c12	-	-	-	-	-
O=C(Nc1ccccc1F)C1CCCN(S(=O)(=O)Cc2ccc(F)cc2)C1 (configuration not stated)	-	-	-	-	-
O=C(CC1Oc2ccccc2NC1=O)Nc1ccccc1Br (configuration not stated)	-	-	-	59	-
Cc1nnc(-c2cccc(S(=O)(=O)N3CCCC3c3ccc(F)cc3)c2)o1 (configuration not stated)	-	-	-	-	-
O=C1NC2(CCN(Cc3ccc([N+](=O)[O-])cc3)CC2)N=C1c1ccccc1	-	-	-	-	-
N#Cc1c(-c2ccc(F)cc2)c2c([nH]c1=O)-c1ccccc1OC2	-	-	-	-	65.1
C=CC[C@H]1OC(=O)CCNC(=O)[C@H](C)N(C)C(=O)[C@H](C(C)C)N(C)C(=O)[C@H]([C@@H](C)CC)NC(=O)[C@@H]2CCCN2C1=O	-	-	-	-	-
CCn1cc(CN2CCc3nc4cc(-c5ccoc5C)[nH]n4c(=O)c3C2)cn1	-	-	-	-	-
COc1cccc(Cc2nc(-c3cn(-c4ccccc4)nn3)no2)c1	-	-	-	-	-
O=C(COc1ccc(Cl)cc1)NCc1nnc(SCC(=O)N2CCc3ccccc32)o1	40	-	-	-	-
Cc1cccc(NC(=O)COc2cc(C)nc(N3CCCCC3)n2)c1	30	-	-	.	-
CCn1c(=O)n(CC(=O)c2ccc(Cl)cc2)c2c(C(N)=O)nc(-c3ccco3)nc21	-	-	-	36.0	49.4
SMILES	USP30 block	USP28 inh	OTUD3 block	USP17 block	USP8 block
COc1ccc(S(=O)(=O)c2nnn(-c3ccc(F)cc3)c2C)cc1	-	-	-	-	-
Cc1ccccc1Cn1c(=O)n(CCCC(=O)N2CCc3ccccc3C2)c(=O)c2ccccc21	47.4	-	-	-	-
CC1=C[C@H]2[C@H](C(C)C)CC[C@@](C)(O)[C@H]2CC1=O	-	-	-	-	-
COc1ccccc1OC(C)C(=O)NCc1csc(-c2ccccc2)n1 (configuration not stated)	-	-	-	-	-
Cc1ccc(C(=O)Nc2ccc(S(=O)(=O)N3CCCC3)cc2)cc1Br	45	78	-	-	-
N#Cc1cnn(-c2ncnc3cc(-c4ccccc4Cl)sc23)c1N	-	-	-	-	-
O=C1CCCC[C@]2(CN(C(=O)c3ccc(-n4cccn4)nc3)C[C@H]2c2ccc(F)cc2)N1	33	-	-	-	-
Cc1ccc2[nH]c(=O)c(CN(Cc3ccco3)S(=O)(=O)c3ccccc3)cc2c1	-	-	-	.	-
Nc1ncnc2c1ncn2[C@@H]1O[C@H](CO)C[C@@H]1O	-	44	50	50	-
Cc1cccc(NC(=O)Nc2ccc(C)c(C)c2)c1	31.2	-	-	-	-
c1ccc(C2(c3nc(CN4CCOCC4)no3)CCOCC2)cc1	-	-	-	-	-
COC(=O)c1ccc(OCC2c3cc(OC)c(OC)cc3CCN2C(=O)Cc2ccc(F)cc2)cc1 (configuration not stated)	-	-	-	-	36
CC1CCc2sc(NC(=O)c3ccccc3Oc3ccccc3)c(C(N)=O)c2C1 (configuration not stated)	-	-	-	82.8	-
O=C(/C=C/c1ccc(F)cc1)N1CCC(Cc2ccccc2)CC1	51.4	32.7	-	35.9	-
O=C(Nc1cccc2ccccc12)C1CCCN(S(=O)(=O)Cc2ccccc2)C1 (configuration not stated)	-	-	-	73	32
Cc1ccc(S(=O)(=O)Nc2ccccc2C(=O)Nc2nc3ccc(Br)cc3s2)cc1	75.5	77.2	84.0	96.9	95.5
CC1=N[C@@]2(CC[C@@H]3CN(Cc4ccc(C)cc4)C[C@@H]32)C(=O)N1C	-	-	-	-	-
Cc1ccc(-c2noc3c(=O)[nH]cnc23)cc1	-	-	-	-	-
O=S(=O)(Nc1nc(-c2ccco2)c(-c2ccco2)s1)c1ccc(F)cc1F	-	-	-	-	37
Cc1nc(-c2noc3ccc(C(=O)Nc4cccnc4)cc23)cs1	72	-	-	-	-
Cc1nnc2c(NC(=O)c3cc(F)ccc3F)cccn12	-	-	-	-	-
N#Cc1c(-c2cccnc2)c2c([nH]c1=O)-c1ccccc1CC2	-	-	-	-	-
COc1cc(Cl)ccc1Oc1ncnc2sc(C)c(C)c12	46	-	-	62	-
CCc1nc2sc(C(C)C)nn2c1S(=O)(=O)N1CCCCCC1	36	-	-	-	-
CCOc1ccc(C(=O)N2CCC(Nc3cccnc3)C2)cc1 (configuration not stated)	-	-	-	-	49
O=C(COc1cccc(Cl)c1)N1CCSc2ccccc21	36	39	-	-	-
O=C(COc1ccc(Cl)cc1)N1CCC(c2c[nH]c3ccccc23)(c2c[nH]c3ccccc23)CC1	39	-	-	.	-
COc1cccc(-c2cc(C(F)(F)F)nc(-n3cnc([N+](=O)[O-])n3)n2)c1	-	-	-	-	-
CCOc1cc2c(cc1OCC)C(c1ccc(OC)cc1)N(c1ccc(OC)c(Cl)c1)C(=O)C2 (configuration not stated)	-	-	-	-	35.6
Cc1oc(-c2ccc(Cl)cc2)cc1C(=O)Nc1ccccc1	34.8	-	-	-	-

Screening data: PubChem, Buhrlage Lab, Dana-Farber Cancer Institute and Novartis Institutes for BioMedical Research (Cambridge, Mass)
